Tau fibril FP = tau fibrillization inhibition (FP) | P10636 | K18 P301L tau heparin fibrillization, Alexa594 FP, 6 h | Potency, µM (top dose mostly 57.7 µM), usual class: inhibitors | hit rate 0.39% among 280,000; further: nearly all actives have a fitted effect of over 55% in size
Target sequence (P10636 561-689 P618L limits assumed): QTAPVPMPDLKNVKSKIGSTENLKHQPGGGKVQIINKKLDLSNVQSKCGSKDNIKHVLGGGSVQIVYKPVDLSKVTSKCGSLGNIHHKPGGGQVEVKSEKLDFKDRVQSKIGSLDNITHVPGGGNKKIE
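Quantitative HTS format: compounds meet 15 uM recombinant K18 P301L tau and Alexa 594-tau tracer in 100 mM sodium acetate pH 7; 20 uM heparin triggers fibrillization at 37 C over 6 hr; FP gives the signal.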
Tau ThT inhib = inhibitors of human tau fibril formation, thioflavin T binding. P10636. recombinant tau K18 P301L, heparin-induced fibrillization, ThT fluorescence. Potency, µM (series often up to 57.4 µM), actives largely listed as inhibitors. hit rate 2.1% among 270,000; further: nearly all actives have a fitted effect of over 55% in size
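Recombinant human tau K18 fragment […] carrying P301L, 15 uM unlabeled plus 0.24 uM Alexa 594-labeled, was fibrillized with 20 uM heparin in 100 mM sodium acetate pH 7 for 6 hr at 37 C; 30 uM ThT fluorescence read after 1 hr.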
HPGD inh = blocks human HPGD enzyme activity. P15428. purified HPGD, NADH fluorescence kinetic, PGE2 substrate. Potency, µM, most hits filed as inhibitors. hit rate 4.3% among 150,000; active means well fitted inhibition curve with a large enough effect, not every such curve was filed as active; inconclusive means small, poorly fitted or top-dose-only effect, or another doubt; inactive means no such curve, though single readings can be large or run the other way
Target sequence (P15428 whole entry, looked up): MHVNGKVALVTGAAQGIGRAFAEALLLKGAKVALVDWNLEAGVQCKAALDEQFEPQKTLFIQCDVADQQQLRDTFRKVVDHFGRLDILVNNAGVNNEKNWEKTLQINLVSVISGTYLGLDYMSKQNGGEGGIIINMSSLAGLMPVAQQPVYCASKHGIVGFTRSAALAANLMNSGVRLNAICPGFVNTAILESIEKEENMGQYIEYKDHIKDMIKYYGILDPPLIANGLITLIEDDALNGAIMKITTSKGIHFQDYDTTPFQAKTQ
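NADH formation kinetics: reaction with 30 uM PGE2 and 1 mM NAD+ (final), 20 nM enzyme, Tris-HCl pH 8 with Tween 20, after 15 min compound preincubation at room temperature. Fluorescence change, last versus first of five reads.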
ALDH1A1 inh = ALDH1A1 (human) enzyme inhibition. hit rate 7.3% among 220,000. Purified ALDH1A1, NADH fluorescence, propionaldehyde substrate. P00352. Potency, µM (titrated, usually from 75.3 µM), most hits filed as inhibitors; active means well fitted inhibition curve with a large enough effect, not every such curve was filed as active; inconclusive means small, poorly fitted or top-dose-only effect, or another doubt; inactive means no such curve, though single readings can be large or run the other way
JMJD2E inh = JMJD2E (human) inhibition. B2RXH2. hit rate 1.6% among 230,000. JMJD2E catalytic domain, FDH-coupled NADH fluorescence (FDH is formaldehyde dehydrogenase). Potency, µM (series often up to 57.1 µM), most hits filed as inhibitors. AID 2147; active means well fitted inhibition curve with a large enough effect, not every such curve was filed as active; inconclusive means small, poorly fitted or top-dose-only effect, or another doubt; inactive means no such curve, though single readings can be large or run the other way; further: nearly all actives have a fitted effect of over 50% in size
Target sequence (B2RXH2 1-337 limits assumed): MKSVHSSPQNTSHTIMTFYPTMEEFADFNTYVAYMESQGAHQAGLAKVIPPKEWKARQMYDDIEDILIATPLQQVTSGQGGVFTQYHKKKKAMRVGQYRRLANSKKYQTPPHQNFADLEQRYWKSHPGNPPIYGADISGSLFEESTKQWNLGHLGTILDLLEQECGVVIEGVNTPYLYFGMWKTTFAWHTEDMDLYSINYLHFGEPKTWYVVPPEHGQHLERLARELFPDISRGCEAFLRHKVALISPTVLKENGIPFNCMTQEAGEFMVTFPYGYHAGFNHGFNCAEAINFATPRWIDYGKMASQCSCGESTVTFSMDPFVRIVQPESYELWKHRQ
Tau fluor cs = counter-screen for tau fibril formation inhibitors; tau K18 P301L Alexa594 fluorescence, heparin fibrillization; Potency, µM (titrated, usually from 57.7 µM); hit rate 0.93% among 280,000; further: nearly all actives have a fitted effect of over 55% in size
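Human tau K18 P301L (15 uM unlabeled, 0.24 uM Alexa 594-labeled) in 100 mM sodium acetate pH 7 with 20 uM heparin, 6 hr at 37 C. ThT 30 uM added, 1 hr ambient; Alexa 594 FP and total fluorescence read at 555/632 nm.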
A number is an active result; . = inactive; ? = inconclusive; / = not tested or not shown; ! = a repeat was not active; [ ] = dose if it differs, or a comment. Shown are actives, neighbours in structure and some others; about 9.9% of the full set was active somewhere. Unless noted, the call rests on the fitted dose curve; in most records, active means well fitted curve in the direction sought with a large enough effect; inconclusive means small, poorly fitted or top-dose-only effect, or another doubt; inactive means no such curve, though single readings can be large; an effect the other way counts as inactive or inconclusive.

SMILES	Tau fibril FP	Tau ThT inhib	HPGD inh	ALDH1A1 inh	JMJD2E inh	Tau fluor cs
Cc1nc2c(C(=O)NCCc3ccccc3)c[nH]n2c(=O)c1Cc1ccc(F)cc1Cl	.	?	/	/	/	.
CCCC(C)c1nnc(NC(=O)C(=O)OCC)s1 (stereo unspecified)	.	?	/	7.94µM	.	.
CN(C)c1ccc(CNC(=O)CCCN2C(=O)CCn3nc(-c4cccn4C)cc32)cc1	.	.	/	/	/	.
COc1ccccc1-c1nc(S(=O)(=O)c2ccc(Cl)cc2)c(N(C)C)o1	.	?	.	24µM	.	.
Cc1ccc([N+](=O)[O-])cc1S(=O)(=O)N1CCn2cccc2C1c1ccccc1F (stereo unspecified)	.	.	/	/	/	?
O=[N+]([O-])c1ncn(Cc2c(Cl)cccc2Cl)n1	.	.	.	.	.	.
COc1ccc2nc(/N=C\N(C)C)sc2c1	.	.	.	.	.	.
CC(C)CN1C(=O)/C(=C/c2cccs2)NC1=S	.	?	.	2µM	.	?
CN(C)S(=O)(=O)Nc1ccc(Oc2ccccc2)cc1	.	.	12.6µM	.	.	.
CCCc1oc2c(c(=O)c1CC)C(=O)CC(C)(C)C2	.	.	.	?	.	.
S=c1nc[nH]c2c1sc1nc(-c3ccccc3)c3c(c12)CCCC3	?	?	.	2.5µM	.	?
Cc1cc(Br)ccc1SCC(=O)OCC(=O)N1CCN(C(=O)c2ccco2)CC1	.	.	?	?	.	.
O=C(N/N=C/c1sc(N2CCOCC2)nc1-c1ccccc1)c1ccccc1O	?	?	.	?	?	?
Cc1ccc(N(CC(=O)Nc2cccc(C)c2)S(=O)(=O)c2cccc3nonc23)cc1	.	.	/	7.08µM	.	.
O=C(Nc1ccc(C(=O)N2CCOCC2)cc1)c1cccs1	.	.	14µM	.	.	.
Cc1ccc(-c2cc(C(=O)NC3=NCCS3)c3cc(Br)ccc3n2)o1	.	?	2.5µM	0.11µM	8.9µM	?
Clc1cccc(-n2ncc3c(NC4CCCCC4)ncnc32)c1	?	.	/	/	/	.
Cc1ccccc1C(=O)OCc1cc(=O)n2nc(C3CC3)sc2n1	.	?	/	/	/	.
NC(=O)NC1NC(=O)NC1=O (stereo unspecified)	.	.	.	.	.	.
CCc1ccc(NC(=O)CSc2nc(-c3ccccc3)c(C#N)c(=O)[nH]2)cc1	.	?	/	/	/	.
CC(=O)c1ccc(OC2OCCOC2Oc2ccc(C(C)=O)cc2)cc1 (stereo unspecified)	.	.	.	.	.	.
O=C(NC(c1ccccc1)c1ccccc1)c1ccc(=O)[nH]n1	.	.	/	4.47µM	.	.
O=[N+]([O-])c1ccccc1/C=N/N1CCN(c2ccc(Cl)cc2)CC1	.	11.2µM	.	.	.	?
COc1ccc(OC)c(NC(=O)c2nnn(CC(=O)Nc3ccc(C(C)C)cc3)c2N)c1	.	?	/	/	/	14.1µM[quencher]
O=C(NCCCN1CCN(c2ccccc2)CC1)c1nnc(Cc2c(F)cccc2Cl)o1	.	.	/	/	/	.
SMILES	Tau fibril FP	Tau ThT inhib	HPGD inh	ALDH1A1 inh	JMJD2E inh	Tau fluor cs
CC1CCC(NC(=O)C2(C)Cc3ccccc3C(=O)N2Cc2ccc(Cl)cc2)CC1 (stereo unspecified)	.	.	/	/	/	.
O=C(Nc1ccc([N+](=O)[O-])cc1)C(=O)Nc1cccc(C(=O)O)c1	.	?	/	.	.	.
CCc1ccccc1NC(=O)N1CCC(CN2CCc3ccccc3C2)CC1	.	.	/	/	/	.
COc1cc(NC(=O)NC(C)c2c(-n3cccc3)sc3c2CCN(C)C3)cc(OC)c1 (stereo unspecified)	.	.	/	/	/	?
N#Cc1c(Cl)nsc1NN	?	7.9µM	/	22µM	.	2.5µM[quencher]
Cc1onc(-c2c(Cl)cccc2Cl)c1NC(=O)NNc1ccccc1	.	?	/	.	.	.
Cc1[nH]n(-c2ccccc2)c(=O)c1C=NCc1ccncc1	.	.	/	/	.	.
CC(=O)Nc1ccc(/C(C)=N/Nc2nc(Nc3cccc4ccccc34)nc(N3CCOCC3)n2)cc1	.	.	.	.	.	.
CC(=O)Nc1ccc(-c2cc(-c3ccc(NC(C)=O)cc3)nc(-c3ccccc3)n2)cc1	14.1µM	.	?	?	?	.
Cc1cccc2nc(=S)n(C(=O)c3ccco3)n12	.	.	?	4.74µM	.	.
O=C(NCc1cccs1)[C@@H]1CSC2c3ccccc3C(=O)N21 (stereo partly specified)	.	?	.	.	.	.
CCCC(=O)Nc1nc(C)c(-c2csc(Nc3cc(OC)ccc3OC)n2)s1	?	?	.	?	?	14µM[quencher]
O=C(/C=C\c1ccc2c(c1)OCO2)Nc1c2c(nn1-c1ccc(Cl)cc1)CSC2	?	.	.	.	.	.
O=C(Nc1ccc(Cl)cc1)N1CCCN(Cc2ccccc2F)C1	?	.	12.6µM	.	.	?
Cc1ccc(-c2cnc(SCC(=O)N3CCCc4ccccc43)n2C)cc1	.	?	.	?	.	.
CCN(CC)c1cc(C)c2cc(NC(=O)CNC(C)=O)ccc2n1	.	.	?	?	?	.
CCOc1cc2c(cc1C=O)OC(C)C2 (stereo unspecified)	.	.	/	25.1µM	?	.
CCOC(=O)c1ccc(NS(C)(=O)=O)cc1	.	.	?	.	.	.
Cn1cc([N+](=O)[O-])c(C(=O)Nc2ccc3nc(-c4ccccc4)[nH]c3c2)n1	.	16µM	?	?	?	?
Fc1ccc(CNC(=S)Nc2ccccc2Cl)cc1	.	.	.	.	.	.
CCc1cccc(C)c1NC(=O)CN1C(=O)c2c(c3ccccc3n2C)C1c1ccc(OC)cc1 (stereo unspecified)	.	.	/	/	/	.
COC(=O)C1=C(C)N(Cc2ccccc2)C(=O)N[C@H]1c1ccccc1	.	.	.	7.94µM!	.	.
CC(=O)N(O)CCCCCNC(=O)CCC(=O)N(O)CCCCCNC(=O)CCC(=O)N(O)CCCCCN	.	.	.	.	22µM	.
COc1ccc(S(=O)(=O)N(n2c(C)nnc2-n2nc(C)cc2C)S(=O)(=O)c2ccc(OC)cc2)cc1	.	.	.	.	.	.
Oc1ccc(/C=N/Nc2nccnc2Cl)c(O)c1	.	?	28µM	?	?	.
SMILES	Tau fibril FP	Tau ThT inhib	HPGD inh	ALDH1A1 inh	JMJD2E inh	Tau fluor cs
O=C(/C=C/c1ccc(O)cc1)c1ccccc1	.	.	/	/	.	.
Cc1cc(SCC(=O)c2cccs2)nc2ccccc12	.	.	4.5µM	?	.	?
O=C(NCc1ccccn1)C1COc2ccccc2O1 (stereo unspecified)	.	.	14.1µM	.	.	.
CCOc1ccc(NC(=O)C2CCCN(c3ccc(Sc4ccc(C)cc4)nn3)C2)cc1 (stereo unspecified)	.	.	/	/	/	.
Cc1cc(C)c2[nH]c(=O)c(C(c3nnnn3CC3CCCO3)N3CCC(C)CC3)cc2c1 (stereo unspecified)	.	.	.	?	?	.
FC(F)Oc1ccc(NC(=S)Nn2cnnc2)cc1	.	?	/	7.9µM	.	.
CCOC(=O)c1nnn(C(CC)C(=O)Nc2c(C)cccc2C)c1C(=O)OCC (stereo unspecified)	.	.	/	/	/	.
